According to PMC12864922, “TDP-43 directly inhibits mRNA accumulation in neurites through modulation of mRNA stability”:
In all, about 9,900 sequences were measured (“r (bound/input frequency ratio)”: median about 0.7, highest 2% from about 6.5 on). Only a selection was taken, and the highest values are over-represented in it overall.

B1: ENSMUSG00000031028.145|Tub (ssRNA)
RNA: GGGAGUUCUACAGUCCGACGAUCGCUUCGAUAUCCGCAUGCUAACAGGAUCUAGGUCACCAUUCAAGUAAUGGUAUGCUUCAGGAAGAAUGUCCUCUCUGGGAAGACUCAGCUCCCAUUAUUGCCAGCAUGCCAUGAUCAGUGAGGGCUGUGUGCCAUGCUUAGGGGGAUGGCGCAGGGUGAGGGGAGCAGAGGAUAUUUUAGGGCCACAAGAGCUCAGAGGUAGCGGACCUCUGUGUGGUUCACCAACAGCAAUGCUGAUCCCUGAGUAUAGGGCACAUGUCUCUUGGUUACCUCACUGGUUCUCUUGCGGUCGCACUAGUGUGGAAUUCUCGGGUGUCAAGG
B2: ENSMUSG00000061578.1426|Ksr2 (ssRNA)
RNA: GGGAGUUCUACAGUCCGACGAUCGCUUCGAUAUCCGCAUGCUACUCUUCCUUUUCCUUUUUAGAUCUGUCUUGCUCUCUGUCUCUCUCACUCAUUGCCAACAUGUUGCUGGGAAAGAAUAUUUGAUUUAGAUGCCAAUCAGGAAGGCAAGUAGGAUGGAUGGAUGAGUGAGUGGAUAGGUAGGUAUAUAAAUGGAUGGAUGGGUGAUGGAUGGGUAAAUGAAUGGAUAGGUAUGUGAAUGAAUGGAUGAUGGAUGAAUGGAUGGGUAGGUGGGUAGAUAGGUAUAUGAAUGAAUGGAUGAAUGCUCUUGCGGUCGCACUAGUGUGGAAUUCUCGGGUGUCAAGG
B3: ENSMUSG00000043670.185|Diras1|17:21;114:118;148:152;162:171;177:184;217:221;250:260 (ssRNA)
RNA: GGGAGUUCUACAGUCCGACGAUCGCUUCGAUAUCCGCAUGCUAGCCUCUUUGCUGGUCAACACAACUCUGGAGACUGUCCCCCAUGUCUGCCCUGAGUUACGGAGCCCCUGUGGUAUCUGCGAGACUGUCCAGGAGACUUGAGUGGCUCCUGGGCCACACACCCACCCAGAUGAGGGUGACUUAGAAUUCACACAUUAUGUGCCACACACACACGAUGGCACACACACUGUCUUGGGAUGGGGUGUUCUUGCACCACUUACACAUCUUAGUGAGACCACAGUGUAAGUGGCCCACACACACACCUCUUGCGGUCGCACUAGUGUGGAAUUCUCGGGUGUCAAGG
B4: ENSMUSG00000029028.8|Lrrc47 (ssRNA)
RNA: GGGAGUUCUACAGUCCGACGAUCGCUUCGAUAUCCGCAUGCUAGUACCCAUCCAAGACGGACCUGAUCACCCUCCCUCCCCACGUGACUGUGGUCCGCUGACAGGCUCCUGUAGGUGUGGGUGUGCUGUAGGUGUCUGUGUGGGUGUGGGUGUGCUGUAGGUGUCUGUGUGGGUGUGGGUGUGCUAUAGGUAUCUGUGGGUGUGCUGUAGGUGUCUGUGUGGGUGUGCUGUAGGUGUCUGUGUAGGUGUGGGUGUGCUGUAGGUGUCUGUGUGGGUGUGCUAGGUGUCUGUAUAGGUGUGGGUCUCUUGCGGUCGCACUAGUGUGGAAUUCUCGGGUGUCAAGG
B5: ENSMUSG00000029028.10|Lrrc47 (ssRNA)
RNA: GGGAGUUCUACAGUCCGACGAUCGCUUCGAUAUCCGCAUGCUAGACGGACCUGAUCACCCUCCCUCCCCACGUGACUGUGGUCCGCUGACAGGCUCCUGUAGGUGUGGGUGUGCUGUAGGUGUCUGUGUGGGUGUGGGUGUGCUGUAGGUGUCUGUGUGGGUGUGGGUGUGCUAUAGGUAUCUGUGGGUGUGCUGUAGGUGUCUGUGUGGGUGUGCUGUAGGUGUCUGUGUAGGUGUGGGUGUGCUGUAGGUGUCUGUGUGGGUGUGCUAGGUGUCUGUAUAGGUGUGGGUGUGCUGUAGAUGCUCUUGCGGUCGCACUAGUGUGGAAUUCUCGGGUGUCAAGG
B6: ENSMUSG00000029028.6|Lrrc47 (ssRNA)
RNA: GGGAGUUCUACAGUCCGACGAUCGCUUCGAUAUCCGCAUGCUACUUGAAGGUGGUGUACCCAUCCAAGACGGACCUGAUCACCCUCCCUCCCCACGUGACUGUGGUCCGCUGACAGGCUCCUGUAGGUGUGGGUGUGCUGUAGGUGUCUGUGUGGGUGUGGGUGUGCUGUAGGUGUCUGUGUGGGUGUGGGUGUGCUAUAGGUAUCUGUGGGUGUGCUGUAGGUGUCUGUGUGGGUGUGCUGUAGGUGUCUGUGUAGGUGUGGGUGUGCUGUAGGUGUCUGUGUGGGUGUGCUAGGUGUCUGUCUCUUGCGGUCGCACUAGUGUGGAAUUCUCGGGUGUCAAGG
B7: ENSMUSG00000029028.9|Lrrc47 (ssRNA)
RNA: GGGAGUUCUACAGUCCGACGAUCGCUUCGAUAUCCGCAUGCUAAUCCAAGACGGACCUGAUCACCCUCCCUCCCCACGUGACUGUGGUCCGCUGACAGGCUCCUGUAGGUGUGGGUGUGCUGUAGGUGUCUGUGUGGGUGUGGGUGUGCUGUAGGUGUCUGUGUGGGUGUGGGUGUGCUAUAGGUAUCUGUGGGUGUGCUGUAGGUGUCUGUGUGGGUGUGCUGUAGGUGUCUGUGUAGGUGUGGGUGUGCUGUAGGUGUCUGUGUGGGUGUGCUAGGUGUCUGUAUAGGUGUGGGUGUGCUGCUCUUGCGGUCGCACUAGUGUGGAAUUCUCGGGUGUCAAGG
B8: ENSMUSG00000029028.7|Lrrc47 (ssRNA)
RNA: GGGAGUUCUACAGUCCGACGAUCGCUUCGAUAUCCGCAUGCUAGGUGGUGUACCCAUCCAAGACGGACCUGAUCACCCUCCCUCCCCACGUGACUGUGGUCCGCUGACAGGCUCCUGUAGGUGUGGGUGUGCUGUAGGUGUCUGUGUGGGUGUGGGUGUGCUGUAGGUGUCUGUGUGGGUGUGGGUGUGCUAUAGGUAUCUGUGGGUGUGCUGUAGGUGUCUGUGUGGGUGUGCUGUAGGUGUCUGUGUAGGUGUGGGUGUGCUGUAGGUGUCUGUGUGGGUGUGCUAGGUGUCUGUAUAGGUCUCUUGCGGUCGCACUAGUGUGGAAUUCUCGGGUGUCAAGG
B9: ENSMUSG00000029028.10|Lrrc47|60:64;66:70;82:87;89:93;95:99;111:116;118:122;124:128;145:149;161:166;168:172;184:188;191:195;197:201;213:218;220:224;241:245;247:2 … (ssRNA)
RNA: GGGAGUUCUACAGUCCGACGAUCGCUUCGAUAUCCGCAUGCUAGACGGACCUGAUCACCCUCCCUCCCCACGUGACUGUGGUCCGCUGACAGGCUCCUGUAGCACACGCACACCUGUAGGUGUCACACACGCACACGCACACCUGUAGGUGUCACACACGCACACGCACACCUAUAGGUAUCUGUGGCACACCUGUAGGUGUCACACACGCACACCUGUAGGUGUCACACAAGCACACGCACACCUGUAGGUGUCACACACGCACACCUAGGUGUCUGUAUAGCACACGCACACCUGUAGAUGCUCUUGCGGUCGCACUAGUGUGGAAUUCUCGGGUGUCAAGG

target: TDP-43 (Homo sapiens, UniProt Q13148 1-414); experiment: RNA Bind-n-Seq with designed 260-mer pool; 25 mM Tris-HCl, 150 mM KCl, 3 mM MgCl2, BSA (printed 500 mg/mL), 20 units/mL SUPERase IN; pH not stated; 500 nM RNA pool, 1 h, 4 C; TDP-43 5, 50, 500 nM; high values mean tight binding; details: protein: recombinant; tags: SBP (GST cleaved off with PreScission; pGEX-GST-SBP)
Method in brief: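 Streptavidin beads captured recombinant SBP-tagged TDP-43 at 5, 50 or 500 nM, and the beads were incubated for 1 h at 4 °C with 500 nM of an in vitro-transcribed pool of 260-nt 3′ UTR oligos in 25 mM Tris-HCl, 150 mM KCl, 3 mM MgCl2, BSA and SUPERase IN. After washing, bound RNA was eluted with biotin, reverse transcribed, PCR-amplified and sequenced. Binding is reported as R, the mapped-read-normalized abundance of each oligo in the bound sample divided by its abundance in the input. Two independent protein batches served as duplicates.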

Sequence of TDP-43 (Q13148 whole entry): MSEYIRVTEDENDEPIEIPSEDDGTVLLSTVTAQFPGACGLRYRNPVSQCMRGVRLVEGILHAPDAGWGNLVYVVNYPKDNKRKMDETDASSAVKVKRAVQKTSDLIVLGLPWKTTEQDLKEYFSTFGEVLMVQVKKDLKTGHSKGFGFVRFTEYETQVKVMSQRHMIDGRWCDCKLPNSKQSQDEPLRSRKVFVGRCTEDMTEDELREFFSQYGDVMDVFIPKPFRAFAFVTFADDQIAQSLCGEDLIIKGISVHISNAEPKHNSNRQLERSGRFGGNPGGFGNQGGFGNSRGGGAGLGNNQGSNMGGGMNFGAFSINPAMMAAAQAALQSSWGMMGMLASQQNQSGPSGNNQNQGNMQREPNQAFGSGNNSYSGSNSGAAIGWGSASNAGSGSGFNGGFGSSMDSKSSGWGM

Going from B1 to B2, the binding signal rises from 0.682 R (bound/input frequency ratio) to 4.09 R (bound/input frequency ratio).

Going from B3 to B4, the binding signal rises from 0.956 R (bound/input frequency ratio) to 5.96 R (bound/input frequency ratio).

First: B5
Second: B6
The binding signal of the first is higher: 6.52 R (bound/input frequency ratio) for the first, 5.29 R (bound/input frequency ratio) for the second.

First: B7
Second: B8
The binding signal of the first is higher: 6.63 R (bound/input frequency ratio) for the first, 5.82 R (bound/input frequency ratio) for the second.

In the case of B9, the binding signal is reported as 1.07 R (bound/input frequency ratio).
